Data from PubChem BioAssay (NCATS).
“And” between values parts separate entries of the source, which are not always exact repeats. Identical values can stand only once. Records with an inconclusive call do not appear. Where a call stands in place of a potency, no number is given. The source made the active and inactive calls. Unless noted, the call rests on the fitted dose curve.

How the values were obtained:
[1] = Primary qHTS for inhibitors of SARS-S pseudo-typed particle cell entry (AID 1479145); further: nearly all actives have a fitted effect of over 45% in size
[2] = Primary qHTS for Huh7 cytotoxicity: counterscreen for inhibitors of MERS-S pseudotyped particle cell entry (AID 1479147); conditions: outcome: dose series up to 57.1 µM unless noted
[3] = Primary qHTS for inhibitors of MERS-S pseudo-typed particle cell entry (AID 1479149); further: nearly all actives have a fitted effect of over 60% in size
[4] = Primary qHTS for Vero E6 cytotoxicity: counterscreen for inhibitors of SARS-S pseudo-typed particle cell entry (AID 1479150); conditions: outcome: dose series up to 57.1 µM unless noted
[5] = Cytotoxicity counterscreen for inhibitors of SARS-CoV-2 cell entry (AID 1645845); further: nearly all actives have a fitted effect of over 50% in size
Outline: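 After a 15 min room-temperature ATPLite 1step step, luminescence reflected ATP remaining in HEK293-ACE2 cells exposed to compound for 1 h plus 48 h at 37 C, with percent activity set by cell and no-cell controls.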

[6] = Primary qHTS to identify inhibitors of SARS-CoV-2 cell entry (AID 1645846); conditions: activity change, negative = inhibition: at 57.1 µM (top of the series) unless noted; further: nearly all actives have a fitted effect of over 45% in size
Outline: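 HEK293-ACE2 (Expi293F, stable hACE2), 1500 cells/well, o/n 37C; cpd 23 nL pin, 1 h; MLV-PP w/ SARS-CoV-2-S (Wuhan-Hu-1, Δ19 C-term); 48 h 37C; Bright-Glo luminescence; normalized vs S-PP and bald PP.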

[7] = test system: CRL-7250; experiment: qHTS assay to identify novel small-molecules to repurpose for Merkel cell carcinoma treatment (AID 1296009; active means well fitted inhibition curve with a large enough effect; further: nearly all actives have a fitted effect of over 60% in size); conditions: MCC and control cell lines, CellTiter-Glo viability, 72 h; series mostly up to 92 µM
Outline: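 Viability readout: ATP luminescence (CellTiter-Glo) after 72 hr drug exposure at 37 degree celsius. Dose-response format was 8 points for NPC and 11 points for MIPE; data normalized to in-plate controls.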

[8] = Confirmatory qHTS for VERO E6 Cytotoxicity Assay: Counterscreen for SARS-CoV-2 CPE Assay (AID 1508605); further: nearly all actives have a fitted effect of over 60% in size; further: potency means the concentration at half of the fitted maximal effect
[9] = Confirmatory qHTS for activators (rescue) of SARS-CoV-2 Cytopathic Effect (CPE) (AID 1508606); further: potency means the concentration at half of the fitted maximal effect; nearly all actives have a fitted effect of over 70% in size
[10] = qHTS for Inhibitors of the Functional Ribonucleoprotein Complex (vRNP) of Lassa (LASV) Arenavirus: Viability assay - alamar blue signal for LASV Primary Screen (AID 1347083; calls by dose curve; tested in HEK293 reporter line; further: nearly all actives have a fitted effect of over 80% in size; further: potency means the concentration at half of the fitted maximal effect)
[11] = molecular target: Nucleoprotein (Lymphocytic choriomeningitis virus (strain Armstrong)) (UniProt P09992); experiment: qHTS for Inhibitors of the Functional Ribonucleoprotein Complex (vRNP) of Lymphocytic Choriomeningitis Arenaviruses (LCMV): LCMV Primary Screen - GLuc reporter signal (AID 1347086); further: potency means the concentration at half of the fitted maximal effect; nearly all actives have a fitted effect of over 70% in size
[12] = qHTS for inhibitors of Rabies Virus screened against the NCATS CANVASS Library (AID 1347402)
[13] = VSVG counterscreen qHTS to identify inhibitors of SARS-CoV-2 cell entry (AID 1645847); further: nearly all actives have a fitted effect of over 65% in size
Outline: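 Expi293F/hACE2 cells, overnight plating; cpd 1 h, 37C/5% CO2; + VSV-G PP (MLV pseudotyping), 48 h; supernatant removed, Bright-Glo luciferase read. Norm: VSV-G PP and bald PP wells.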

[14] = qHTS for Inhibitors of the Functional Ribonucleoprotein Complex (vRNP) of Lymphocytic Choriomeningitis Arenaviruses (LCMV): Viability assay - alamar blue signal for LCMV Primary Screen (AID 1347085; calls by dose curve; tested in HEK293 reporter line; further: nearly all actives have a fitted effect of over 80% in size; further: potency means the concentration at half of the fitted maximal effect)

Chain of Nucleoprotein (Lymphocytic choriomeningitis virus (strain Armstrong)) (P09992 whole entry, looked up): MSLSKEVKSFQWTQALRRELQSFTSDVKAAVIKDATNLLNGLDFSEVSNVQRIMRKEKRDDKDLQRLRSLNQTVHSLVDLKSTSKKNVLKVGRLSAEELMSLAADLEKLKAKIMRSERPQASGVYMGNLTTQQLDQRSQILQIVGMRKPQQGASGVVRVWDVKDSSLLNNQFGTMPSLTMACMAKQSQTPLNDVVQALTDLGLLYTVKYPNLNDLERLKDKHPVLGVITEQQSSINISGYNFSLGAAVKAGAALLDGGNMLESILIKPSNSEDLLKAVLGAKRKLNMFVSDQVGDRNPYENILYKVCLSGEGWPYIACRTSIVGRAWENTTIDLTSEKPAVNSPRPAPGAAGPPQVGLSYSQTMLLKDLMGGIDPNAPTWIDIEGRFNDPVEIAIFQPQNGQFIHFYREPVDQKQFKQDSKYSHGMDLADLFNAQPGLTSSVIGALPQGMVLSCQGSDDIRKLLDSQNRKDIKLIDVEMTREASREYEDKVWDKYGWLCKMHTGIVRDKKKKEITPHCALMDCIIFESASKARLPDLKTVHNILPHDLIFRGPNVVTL

CCC(=O)NS(=O)(=O)c1ccc(-c2c(-c3ccccc3)noc2C)cc1
Potency [1]: inactive | outcome [2]: inactive | Potency [3]: inactive | outcome [4]: inactive | Potency [5]: inactive | activity change, negative = inhibition [6]: -22.2% and -23.1% | Potency [7]: inactive

Cn1nc(C(C)(C)C)cc1C(=O)N[C@@H](Cc1cccc(Cl)c1)C(=O)NCC#N
Potency [8]: inactive | Potency [9]: 0.224 µM (active) | Potency [7]: inactive

CC1(C)OC(=O)C(OCC2CC2)=C1c1ccc(S(C)(=O)=O)cc1
outcome [2]: inactive | Potency [3]: inactive | outcome [4]: inactive | Potency [5]: inactive | Potency [7]: inactive

CC=CCC(C)C(O)C1C(=O)NC(CC)C(=O)N(C)CC(=O)N(C)C(CC(C)C)C(=O)NC(C(C)C)C(=O)N(C)C(CC(C)C)C(=O)NC(C)C(=O)NC(C)C(=O)N(C)C(CC(C)C)C(=O)N(C)C(CC(C)C)C(=O)N(C)C(C(C)C)C(=O)N1C (stereo not drawn)
Potency [10]: inactive | Potency [11]: 13.7 µM (active) | Potency [7]: inactive

CN1CCC(c2cn(C)c3ccc(OS(=O)(=O)c4c(F)cccc4F)cc23)CC1
Potency [8]: inactive | Potency [9]: 11.2 µM (active) | Potency [7]: inactive

C[C@]12CC[C@@H]3c4ccc(OC(=O)c5ccccc5)cc4CC[C@H]3[C@@H]1CC[C@@H]2O
Potency [1]: inactive | outcome [2]: inactive | outcome [4]: inactive | Potency [5]: inactive | activity change, negative = inhibition [6]: -3.2% | Potency [7]: inactive

CC(C)c1ccc2c(c1)CCC1[C@](C)(C(=O)O)CCC[C@]21C (stereo partly drawn)
outcome [12]: inactive | Potency [7]: inactive

CCN(CC)CCOCCOC(=O)C(CC)(CC)c1ccccc1
outcome [2]: inactive | outcome [4]: inactive | Potency [5]: inactive | Potency [13]: inactive | Potency [7]: inactive

C[C@@H]1O[C@@H](O[C@H]2[C@H](OC(=O)[C@]34CCC(C)(C)C[C@H]3C3=CCC5[C@@]6(C)CC[C@H](O[C@@H]7O[C@H](CO[C@@H]8OC[C@H](O)[C@H](O)[C@H]8O)[C@@H](O)[C@H](O)[C@H]7O)C(C)(C)C6CC[C@@]5(C)[C@]3(C)C[C@H]4O)OC[C@@H](O)[C@@H]2O)[C@H](O)[C@H](O[C@@H]2OC[C@](O)(CO)[C@H]2O)[C@H]1O[C@@H]1OC[C@H](O)[C@H](O[C@@H]2OC[C@@H](O)[C@H](O)[C@H]2O)[C@H]1O (stereo partly drawn)
Potency [8]: 1.91 µM (active) | outcome [7]: inactive [at 9.27 µM]

CC(=O)O[C@]1(C(C)=O)CC[C@H]2[C@@H]3C=C(Cl)C4=CC(=O)[C@@H]5C[C@H]5[C@]4(C)[C@@H]3CC[C@@]21C
Potency [14]: 24.3 µM (active) | Potency [7]: inactive

Nc1ncnc2ccccc12
Potency [10]: 15.3 µM (active) | Potency [14]: 12.2 µM (active) | Potency [11]: 24.3 µM (active) | Potency [5]: inactive | Potency [7]: inactive

O=C1NC(=O)/C(=C/c2cccc(C(F)(F)F)c2)S1
Potency [8]: inactive | Potency [7]: inactive

COC(=O)N(C)c1c(N)nc(-c2nn(Cc3ccccc3F)c3ncccc23)nc1N
Potency [1]: inactive | outcome [2]: inactive | Potency [3]: inactive | outcome [4]: inactive | Potency [5]: inactive | Potency [6]: inactive | Potency [7]: inactive

Cc1onc(-c2ccccc2)c1C(=O)N[C@@H]1C(=O)N2[C@@H]1SC(C)(C)[C@@H]2C(=O)O
Potency [1]: inactive | outcome [2]: inactive | Potency [3]: inactive | outcome [4]: inactive | Potency [5]: inactive | activity change, negative = inhibition [6]: -25.7% | Potency [7]: inactive

c1cc(OCCN2CCCCC2)cc(-c2n[nH]c3ccc(-c4ncn[nH]4)cc23)c1
Potency [14]: inactive | Potency [7]: inactive

CC(=O)OC(C)(C)/C=C/C(=O)[C@](C)(O)[C@H]1C(O)C[C@@]2(C)[C@@H]3CC=C4[C@@H](C=C(O[C@@H]5O[C@H](CO)[C@@H](O)[C@H](O)[C@H]5O)C(=O)C4(C)C)[C@]3(C)C(=O)C[C@]12C (stereo partly drawn)
Potency [1]: inactive | outcome [2]: inactive [at 15.3 µM] | Potency [3]: inactive | outcome [4]: inactive [at 15.3 µM] | Potency [5]: inactive | Potency [7]: inactive

COc1ccc2c3c1O[C@H]1C[C@@H](O)C=C[C@@]31CCN(C)C2
Potency [1]: inactive | outcome [2]: inactive | Potency [3]: inactive | outcome [4]: inactive | Potency [5]: inactive | Potency [6]: inactive | Potency [7]: inactive

C[C@H](O)[C@H](O)[C@H]1CNc2nc(N)[nH]c(=O)c2N1
outcome [2]: inactive | Potency [3]: inactive | outcome [4]: inactive | Potency [5]: inactive | activity change, negative = inhibition [6]: -28% | Potency [7]: inactive

O=c1[nH]c2ccccc2n1CCN1CCN(c2cccc(C(F)(F)F)c2)CC1
outcome [2]: inactive | outcome [4]: inactive | Potency [5]: inactive | Potency [7]: inactive

CC[C@H](NC(=O)[C@H](C)NC)C(=O)N1C[C@@H](O)C[C@H]1Cc1c(-c2[nH]c3cc(F)ccc3c2C[C@H]2C[C@H](O)CN2C(=O)[C@H](CC)NC(=O)[C@H](C)NC)[nH]c2cc(F)ccc12
Potency [10]: 6.85 µM (active) | Potency [14]: 3.85 µM (active) | Potency [11]: 7.69 µM (active) | Potency [7]: inactive
